From PubChem
TGFb SMAD3 inh: inhibitors of TGF-b signaling; AID 588855; hit rate 1.2% among 410,000; Potency, µM (titrated, usually from 46.1 µM), actives largely listed as inhibitors; HepG2 CAGA-GFP TGF-b/SMAD3 reporter, GFP fluorescence, 18 h; TGF-beta stimulated, 500 pg/mL final; note: nearly all actives have a fitted effect of over 65% in size
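Per well, imaged GFP fluorescence of HEPG2 CAGA-GFP cells gives the signal; cells get compound, then TGF-beta (500 pg/mL final), 18 h at 37 degrees C; %Activity versus -TGF-beta and +DMSO controls.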
HepG2 tox: HepG2 cytotoxicity, counter-screen for TGF-b inhibitors; HepG2 CAGA-GFP viability, ATP luminescence, 18 h; Potency, µM (titrated, usually from 46.1 µM), actives largely listed as cytotoxic; hit rate 0.76% among 410,000
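HepG2 CAGA-GFP cells (1000/well, DMEM with 1% FBS) received compound, then TGF-beta at 500 pg/mL final, and were incubated 18 hours at 37 degrees C. Viability was read by CellTiter-Glo luminescence. Media-only wells were set as complete cell-killing and DMSO as no toxicity.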
DT40 TDP1 CPT: DT40-hTDP1 cell growth loss with CPT | hit rate 12% among 420,000 | Potency, µM (highest dose often 46.2 µM), actives largely listed as inhibitors | chicken DT40 Tdp1-/-;hTDP1 cells + 20 nM CPT, ATP luminescence, 48 h | AID 686979; note: nearly all actives have a fitted effect of over 55% in size
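Chicken DT40 Tdp1-/- cells stably complemented with human TDP1 were seeded at 400 cells/well in medium containing 20 nM camptothecin, exposed to pin-transferred compounds, and grown at 37 °C for at least 48 hr. Viability was read as ATP luminescence.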
TDP1 block: TDP1 (human) enzyme inhibition; AID 485290; recombinant TDP1, AlphaScreen DNA substrate cleavage; hit rate 0.28% among 350,000; Potency, µM (top dose mostly 130 µM), actives largely listed as inhibitors; note: nearly all actives have a fitted effect of over 40% in size
Target sequence (Q9NUW8 whole entry, looked up): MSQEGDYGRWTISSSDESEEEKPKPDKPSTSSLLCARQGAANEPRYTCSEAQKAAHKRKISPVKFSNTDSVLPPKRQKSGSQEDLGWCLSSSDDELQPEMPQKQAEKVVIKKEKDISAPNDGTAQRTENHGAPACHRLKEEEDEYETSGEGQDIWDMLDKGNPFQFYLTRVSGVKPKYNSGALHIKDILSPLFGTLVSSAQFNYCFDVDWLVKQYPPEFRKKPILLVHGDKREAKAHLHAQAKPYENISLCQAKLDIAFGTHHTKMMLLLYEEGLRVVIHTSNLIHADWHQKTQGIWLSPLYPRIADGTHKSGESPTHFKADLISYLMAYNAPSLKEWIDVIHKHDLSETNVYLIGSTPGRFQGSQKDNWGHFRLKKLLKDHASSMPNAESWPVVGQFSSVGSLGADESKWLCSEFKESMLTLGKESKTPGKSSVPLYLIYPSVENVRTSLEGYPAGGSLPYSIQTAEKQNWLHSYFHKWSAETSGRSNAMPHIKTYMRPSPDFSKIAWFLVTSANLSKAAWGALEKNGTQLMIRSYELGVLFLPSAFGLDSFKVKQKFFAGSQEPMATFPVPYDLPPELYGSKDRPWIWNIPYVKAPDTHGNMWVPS
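Steps: enzyme plus compound, 15 min RT; add biotin/phosphotyrosine-FITC oligonucleotide (15 nM final), react 5 min; add donor/acceptor beads (10 ug/ml final), 10 min; read AlphaScreen. Tdp1 at 1 nM final.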
IL1B secr inh: inflammasome signaling inhibition, IL-1 beta readout | THP-1 LPS/ATP IL-1B secretion, AlphaLISA, 16 h; stronger effect = lower value | activity change, % at 57.5 µM | hit rate 4.7% among 360,000 | AID 743279; in the data active = activity change below about -50%; inconclusive = mostly about -30% to -49%
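THP-1 cells pretreated 1 hr with compounds (up to 57.5 uM final), then stimulated with LPS (250 ng/mL final) plus ATP (1.25 mM final); secreted IL-1B measured by AlphaLISA after 16 hr, decreased signal indicating inhibition.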
TDP1 cell noCPT: qHTS for Inhibitors of human tyrosyl-DNA phosphodiesterase 1 (TDP1): qHTS in cells in absence of CPT | DT40 Tdp1-/- hTDP1 cells, no CPT, ATP luminescence, 48 h | Potency, µM (titrated, usually from 46.2 µM), most hits filed as inhibitors | hit rate 15% among 420,000 | AID 686978, 2013; note: nearly all actives have a fitted effect of over 55% in size
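Growth kinetics read by CellTiter-Glo luminescence after ≥48 hr at 37 °C. Cells: DT40 Tdp1-/- stably carrying human TDP1, 400 per well, compound exposure in the absence of CPT (DMSO vehicle).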
Hits are given with their value; [ ] = dose if it differs, or a comment. A selection: hits, their analogues and other compounds. The true share with any hit is near 18%. Unless noted, calls come from the whole dose curve; as a rule, active = well fitted curve in the direction sought with a large enough effect; inconclusive = small, poorly fitted or top-dose-only effect, or another doubt; inactive = no such curve, though single readings can be large; an effect the other way counts as inactive or inconclusive.

Results for CC1(C2CCC3C4CCC5CC6(CCC5(C)C4C(=O)CC32C)OCCO6)OCCO1 (configuration not stated) ?
TGFb SMAD3 inh: inactive; HepG2 tox: inactive; DT40 TDP1 CPT: inconclusive; IL1B secr inh: inactive; TDP1 cell noCPT: inconclusive

How did CCOC(=O)c1cccc(NC(=O)CCc2c(C)nn(-c3ccc(N4CCCCC4)nn3)c2C)c1 do in these assays?
TGFb SMAD3 inh: inconclusive; HepG2 tox: inactive; DT40 TDP1 CPT: inconclusive; TDP1 block: inactive; TDP1 cell noCPT: 23µM

What do the screens show for `CCCN(C(=O)c1cccc(S(=O)(=O)N2CCCc3ccccc32)c1)C1CCS(=O)(=O)C1` (configuration not stated)?
TGFb SMAD3 inh: inactive; HepG2 tox: inactive; DT40 TDP1 CPT: inconclusive; TDP1 block: inactive; IL1B secr inh: inactive; TDP1 cell noCPT: inconclusive

How did C/C(=N\NC(=O)c1ccccc1NC(=O)c1ccc(Cl)cc1)c1ccncc1 do in these assays?
TGFb SMAD3 inh: inactive; HepG2 tox: 1.3µM; DT40 TDP1 CPT: 0.92µM; TDP1 block: inactive; IL1B secr inh: inactive; TDP1 cell noCPT: 1.2µM

What do the screens show for `COc1ccc(C)cc1-n1nnnc1SC(C)C(=O)NC1CCCC1` (configuration not stated)?
TGFb SMAD3 inh: inactive; HepG2 tox: inactive; DT40 TDP1 CPT: inconclusive; TDP1 block: inactive; IL1B secr inh: inactive; TDP1 cell noCPT: inconclusive

What do the screens show for `CCc1ccc(OCCCCN(C)Cc2ccccc2)cc1`?
TGFb SMAD3 inh: inactive; HepG2 tox: inactive; DT40 TDP1 CPT: inconclusive; IL1B secr inh: inconclusive; TDP1 cell noCPT: 29µM

Results for COc1ccc(NC2=Nc3ccccc3N3C2=Nc2c(c(C)nn2-c2ccc(C)cc2)C3c2cccnc2)cc1 (configuration not stated) ?
TGFb SMAD3 inh: inactive; HepG2 tox: inactive; DT40 TDP1 CPT: 21µM; TDP1 block: inactive; IL1B secr inh: inactive; TDP1 cell noCPT: inconclusive

How did O=[N+]([O-])c1ncccc1OCc1ccc(-c2ccccc2)cc1 do in these assays?
TGFb SMAD3 inh: inactive; HepG2 tox: inactive; DT40 TDP1 CPT: inconclusive; IL1B secr inh: -55.6; TDP1 cell noCPT: 16.4µM

What do the screens show for `CC(C)C[C@@H](CN1CCC[C@H]1CN1C(=O)C(=O)NC[C@@H]1Cc1ccc(O)cc1)N1C[C@H](Cc2ccccc2)N(CC2CCCCCC2)C(=O)C1=O`?
DT40 TDP1 CPT: inconclusive; IL1B secr inh: -91; TDP1 cell noCPT: inconclusive

How did COc1ccccc1CNc1nc(C)c(C(C)=O)s1 do in these assays?
TGFb SMAD3 inh: inactive; HepG2 tox: inactive; DT40 TDP1 CPT: 21µM; TDP1 block: inactive; IL1B secr inh: inactive; TDP1 cell noCPT: 16µM

Results for COc1ccc(C(=O)NCC(c2cccs2)S(=O)(=O)c2ccc(F)c(C)c2)cc1 (configuration not stated) ?
TGFb SMAD3 inh: inactive; HepG2 tox: inactive; DT40 TDP1 CPT: inconclusive; TDP1 block: inactive; TDP1 cell noCPT: inconclusive

How did CC(=O)Oc1ccc(/C=N/NS(=O)(=O)c2ccc(C)cc2)c(OC(C)=O)c1 do in these assays?
TGFb SMAD3 inh: inactive; HepG2 tox: inactive; DT40 TDP1 CPT: inactive; TDP1 block: inactive; IL1B secr inh: inactive; TDP1 cell noCPT: inactive

How did O=C(N/N=C/c1cn(-c2ccccc2)nc1-c1cc2ccccc2o1)c1cccnc1 do in these assays?
TGFb SMAD3 inh: inactive; HepG2 tox: inactive; DT40 TDP1 CPT: 3.3µM; TDP1 block: inactive; IL1B secr inh: -222; TDP1 cell noCPT: 5.2µM

How did Cc1ccc2c(=O)cc(C(=O)Nc3sc4c(c3C(N)=O)CCCC4)oc2c1 do in these assays?
TGFb SMAD3 inh: inactive; HepG2 tox: inactive; DT40 TDP1 CPT: inactive; TDP1 block: inactive; TDP1 cell noCPT: inactive

Results for COc1cccc(-c2nn(-c3ccccc3)cc2CN2CCCO2)c1 ?
TGFb SMAD3 inh: inactive; HepG2 tox: inactive; DT40 TDP1 CPT: inactive; TDP1 block: inactive; IL1B secr inh: inactive; TDP1 cell noCPT: inactive

Results for CCOc1ccc(C(=O)Nc2ccccc2OCc2cc(=O)n3ccccc3n2)cc1 ?
TGFb SMAD3 inh: inactive; HepG2 tox: inactive; DT40 TDP1 CPT: inactive; TDP1 block: inactive; TDP1 cell noCPT: inactive

How did CN(CC(=O)O)c1ccc(/C=C2\C=Cc3ccccc32)cc1 do in these assays?
TGFb SMAD3 inh: inconclusive; HepG2 tox: inactive; DT40 TDP1 CPT: inconclusive; TDP1 cell noCPT: inconclusive

Results for COC(=O)Cn1c(C(O)c2ccccc2)nc2ccccc21 (configuration not stated) ?
TGFb SMAD3 inh: inactive; HepG2 tox: inactive; DT40 TDP1 CPT: inactive; IL1B secr inh: inactive; TDP1 cell noCPT: inactive

How did CC1(C)CC(=O)C2=C(C1)N(c1ccccc1)C(N)=C(C#N)C2c1cccnc1 (configuration not stated) do in these assays?
TGFb SMAD3 inh: inactive; HepG2 tox: inactive; DT40 TDP1 CPT: inactive; TDP1 block: inactive; IL1B secr inh: inactive; TDP1 cell noCPT: inactive

Results for Cc1ccc(NC(=O)Cn2nc(N3CCN(c4ccccc4)CC3)ccc2=O)cc1F ?
TGFb SMAD3 inh: inconclusive; HepG2 tox: inactive; DT40 TDP1 CPT: inconclusive; TDP1 block: inactive; TDP1 cell noCPT: inconclusive

How did CC1=C(C(=O)N2CCCCCC2)CC(CC(=O)NCCCN(C)C)C(=O)N1Cc1ccccc1 (configuration not stated) do in these assays?
TGFb SMAD3 inh: inactive; HepG2 tox: inactive; DT40 TDP1 CPT: inactive; IL1B secr inh: inactive; TDP1 cell noCPT: inactive

How did CCN(C(=O)c1cc2c(=O)[nH]c3ccc(C)cc3c2s1)c1ccc(OC)cc1 do in these assays?
TGFb SMAD3 inh: inactive; HepG2 tox: inactive; DT40 TDP1 CPT: 29µM; TDP1 block: inactive; IL1B secr inh: inactive; TDP1 cell noCPT: 9.2µM

What do the screens show for `COc1ccccc1N(C)S(=O)(=O)c1ccc(C(=O)NCCCN2CCCC2=O)cc1`?
TGFb SMAD3 inh: inactive; HepG2 tox: inactive; DT40 TDP1 CPT: inconclusive; IL1B secr inh: inactive; TDP1 cell noCPT: inconclusive

How did O=C(Nc1ccccc1Cl)c1cc(C2CCCN(C(=O)c3ccccc3)C2)on1 (configuration not stated) do in these assays?
TGFb SMAD3 inh: inactive; HepG2 tox: inactive; DT40 TDP1 CPT: 18µM; IL1B secr inh: inactive; TDP1 cell noCPT: inconclusive

Results for CCOc1ccc(-c2noc(CSc3nnc(Cc4ccccc4)n3-c3cccc(C)c3)n2)cc1 ?
TGFb SMAD3 inh: inconclusive; HepG2 tox: inactive; DT40 TDP1 CPT: 18µM; TDP1 block: inactive; TDP1 cell noCPT: 13µM

Results for Cc1nn(Cc2ccc(Cl)cc2)c(C)c1NC(=O)c1cc(-c2ccc3c(c2)OCO3)on1 ?
TGFb SMAD3 inh: inconclusive; HepG2 tox: inactive; DT40 TDP1 CPT: 23µM; TDP1 block: inactive; IL1B secr inh: inactive; TDP1 cell noCPT: 15µM

How did COc1ccccc1CNC(=O)C1CCCN(S(=O)(=O)c2ccc3c(c2)CC(C)N3C(C)=O)C1 (configuration not stated) do in these assays?
TGFb SMAD3 inh: inactive; HepG2 tox: inactive; DT40 TDP1 CPT: inactive; TDP1 block: inactive; IL1B secr inh: inactive; TDP1 cell noCPT: inactive
